Activity calls are given as the source filed them. Unless noted, the rule behind the calls is not given here.
Key:
[1] = system: Wnt5a (protein binding on small-molecule microarray); assay: Wnt5a binders on small-molecule microarray, primary screen, biophysical, 635/667 nm fluorescence (AID 1142); conditions: 635 nm fluorescence, higher = more signal;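 note: fluorescence read at 667 nm with signal to noise per printed feature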
[2] = cell viability in Huh7 cells, primary screen, cytotoxicity control for HCV replication inhibitor project, CellTiter-Glo luminescence, basal, 48 h (AID 1143); conditions: Huh7 HCV replicon, higher = more signal, called active from +8 up or from −8 down;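 note: Huh7 hepatoma cells carrying a hepatitis C replication reporter with no stimulus; test concentration not given here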
[3] = P. aeruginosa biofilm formation inhibitors, primary screen, PAO1 strain, BacTiter-Glo luminescence, LB-PBS (AID 1144); conditions: 12 h, higher = more signal
[4] = CREB reporter modulators without forskolin, primary screen, cell-based, PC12, CRE-LacZ reporter, unstimulated (AID 1145); conditions: no forskolin, luminescence, 4.5 h, higher = more signal, called active from +8 up or from −8 down
[5] = CREB reporter modulators under forskolin, primary screen, cell-based, PC12, CRE-LacZ reporter, forskolin-stimulated (AID 1146); conditions: luminescence, 4.5 h, higher = more signal, called active from +8 up or from −8 down;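 note: PC12 cells with 6xCRE LacZ reporter stimulated by forskolin 10 µM; beta-galactosidase reporter signal reflecting CREB driven transcription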
[6] = biological target: Streptavidin (Streptomyces avidinii) (UniProt P22629); assay: streptavidin binders on small-molecule microarray, primary screen, artefact control for SMM compound annotation, biophysical, 635/667 nm fluorescence (AID 1147); conditions: streptavidin binding, higher = more signal;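 note: signal reflects streptavidin binding to arrayed compounds as a control protein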
[7] = small-molecule binders of probe aInhba, primary screen, biochemical, small-molecule microarray, 635/667 nm fluorescence (AID 1148); conditions: higher = more signal;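 note: score merges 667nm spot fluorescence with signal-to-noise for antibody binding to printed compounds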
[8] = biological target: Torsin-1A (Homo sapiens) (UniProt O14656); assay: torsin A binders from cell lysate, primary screen, small-molecule microarray, wild-type, 635/667 nm (AID 1149); conditions: COS7 hTOR1A-WT lysate, 635 nm fluorescence, higher = more signal
[9] = biological target: Torsin-1A (Homo sapiens) (UniProt O14656); assay: small-molecule binders of mutant TOR1A in lysate, primary screen, cell lysate, small-molecule microarray, COS7 lysate, 635/667 nm fluorescence (AID 1150); conditions: COS7 hTOR1A mutant lysate, 635 nm fluorescence, higher = more signal;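 note: score pools 667 nm emission and signal to noise measuring lysate protein binding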
[10] = system: Sonic hedgehog protein (Shh); assay: small-molecule binders of Shh protein, primary screen, biochemical, small-molecule microarray, 635/667 nm fluorescence (AID 1151); conditions: small-molecule microarray binding, 635 nm fluorescence; higher = more signal;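 note: Shh protein binding to compounds spotted on small-molecule microarray slides; score combines spot fluorescence intensity with signal-to-noise across triplicate slides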
[11] = E. coli DRC41 culture turbidity changes, primary screen, E. coli filamentation inducer project, strain DRC41, OD650, 48 h (AID 1152);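 note: E. coli MC1000 strain DRC41 lacking acrAB efflux pump and sulA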; conditions: E. coli DRC41 (acrAB sulA), higher = more signal, called active from +8 up or from −8 down
[12] = small-molecule binders of probe aLefty1, primary screen, biochemical, small-molecule microarray, 635/667 nm fluorescence (AID 1153); conditions: higher = more signal;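 note: score merges spot fluorescence with signal-to-noise ratio from the scanned slide images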
[13] = PSAC antagonists in infected red cells, primary screen, cell-based, P. falciparum Indochina, OD700, 1 h (AID 1154); conditions: P. falciparum Indochina infected RBC osmotic lysis, higher = more signal, called active from +8 up or from −8 down
[14] = PSAC antagonists in infected red cells, primary screen, cell-based, P. falciparum Indochina, OD700, 2 h (AID 1155);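 note: lysis reports solute entry through the parasite surface anion channel PSAC; channel blockers reduce lysis of infected cells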; conditions: P. falciparum Indochina infected erythrocytes, osmotic lysis OD700; higher = more signal, called active from +8 up or from −8 down
[15] = osmotic lysis modulators in infected erythrocytes, primary screen, PSAC antagonist project, cell-based, P. falciparum Indochina, OD700, 3 h (AID 1156); conditions: higher = more signal, called active from +8 up or from −8 down
[16] = PSAC antagonists in infected red cells, primary screen, cell-based, P. falciparum Indochina, OD700, 18 h (AID 1157); conditions: P. falciparum Indochina infected erythrocytes, osmotic lysis OD700, 18 h; higher = more signal, called active from +8 up or from −8 down
[17] = modulators of S6 phosphorylation in cells, primary screen, cell-based, A549, cytoblot, luminescence, serum-stimulated (AID 1158); conditions: A549 phospho-S6 cytoblot, 5 h, higher = more signal;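 note: serum-stimulated A549 lung adenocarcinoma cells; signal is phosphorylated S6 detected by cytoblot immunostaining with HRP secondary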
[18] = biological target: NADPH oxidase 2 (Homo sapiens) (UniProt P04839); assay: NOX2-dependent H2O2 signal modulators, primary screen, NOX inhibitor project, cell-based, HEK293-NOX2, PMA-stimulated, Amplex Red fluorescence (AID 1159); conditions: 45 min, higher = more signal, called active from +8 up or from −8 down; note: test concentration not given here
[19] = biological target: NADPH oxidase 4 (Homo sapiens) (UniProt Q9NPH5); assay: NOX4-dependent H2O2 signal modulators, primary screen, NOX inhibitor project, cell-based, HEK293-NOX4, tetracycline-induced, Amplex Red fluorescence (AID 1160); conditions: 45 min, higher = more signal, called active from +8 up or from −8 down
[20] = biological target: NADPH oxidase 5 (Homo sapiens) (UniProt Q96PH1); assay: NOX5-dependent H2O2 signal modulators, primary screen, NOX inhibitor project, cell-based, HEK293-NOX5, Amplex Red fluorescence (AID 1161); conditions: HEK293-NOX5, ionomycin, 45 min, higher = more signal
Sequence of NADPH oxidase 5 (Homo sapiens) (Q96PH1 whole entry, looked up): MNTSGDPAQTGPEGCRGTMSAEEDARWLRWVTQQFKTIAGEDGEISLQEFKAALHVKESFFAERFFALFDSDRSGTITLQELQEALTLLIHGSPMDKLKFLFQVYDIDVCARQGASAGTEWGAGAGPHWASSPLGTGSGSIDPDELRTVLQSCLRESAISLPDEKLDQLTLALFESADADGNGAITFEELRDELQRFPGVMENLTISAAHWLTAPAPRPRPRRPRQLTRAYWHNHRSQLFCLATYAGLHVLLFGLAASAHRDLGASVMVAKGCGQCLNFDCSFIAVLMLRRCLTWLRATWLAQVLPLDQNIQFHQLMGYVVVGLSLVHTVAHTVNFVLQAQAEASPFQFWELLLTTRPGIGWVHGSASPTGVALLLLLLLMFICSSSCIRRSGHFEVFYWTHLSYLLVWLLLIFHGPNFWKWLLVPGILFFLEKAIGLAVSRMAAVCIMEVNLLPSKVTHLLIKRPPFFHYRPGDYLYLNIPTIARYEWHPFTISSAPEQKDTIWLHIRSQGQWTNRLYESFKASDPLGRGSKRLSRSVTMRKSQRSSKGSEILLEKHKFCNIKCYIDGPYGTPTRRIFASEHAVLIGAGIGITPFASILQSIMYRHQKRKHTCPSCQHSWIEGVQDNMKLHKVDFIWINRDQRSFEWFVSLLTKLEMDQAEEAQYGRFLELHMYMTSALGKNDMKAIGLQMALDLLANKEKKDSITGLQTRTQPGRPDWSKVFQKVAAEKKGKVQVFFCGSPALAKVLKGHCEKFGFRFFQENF

Sequence of NADPH oxidase 2 (Homo sapiens) (P04839 whole entry, looked up): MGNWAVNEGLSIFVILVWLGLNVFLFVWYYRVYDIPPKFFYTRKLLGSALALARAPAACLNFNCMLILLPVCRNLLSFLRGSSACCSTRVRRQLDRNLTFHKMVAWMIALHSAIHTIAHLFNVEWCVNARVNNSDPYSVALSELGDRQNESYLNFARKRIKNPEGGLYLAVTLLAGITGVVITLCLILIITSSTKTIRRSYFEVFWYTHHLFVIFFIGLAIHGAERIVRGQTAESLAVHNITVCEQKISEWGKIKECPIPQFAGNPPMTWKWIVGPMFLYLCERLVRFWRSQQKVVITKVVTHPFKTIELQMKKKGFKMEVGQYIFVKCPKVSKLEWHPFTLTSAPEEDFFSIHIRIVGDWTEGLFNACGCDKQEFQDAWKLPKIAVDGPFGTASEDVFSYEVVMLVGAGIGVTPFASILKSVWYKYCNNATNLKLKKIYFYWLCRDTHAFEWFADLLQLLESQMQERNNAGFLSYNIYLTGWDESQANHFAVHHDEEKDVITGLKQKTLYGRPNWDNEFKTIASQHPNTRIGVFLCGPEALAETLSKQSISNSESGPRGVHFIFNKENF
Sequence of Torsin-1A (Homo sapiens) (O14656 whole entry, looked up): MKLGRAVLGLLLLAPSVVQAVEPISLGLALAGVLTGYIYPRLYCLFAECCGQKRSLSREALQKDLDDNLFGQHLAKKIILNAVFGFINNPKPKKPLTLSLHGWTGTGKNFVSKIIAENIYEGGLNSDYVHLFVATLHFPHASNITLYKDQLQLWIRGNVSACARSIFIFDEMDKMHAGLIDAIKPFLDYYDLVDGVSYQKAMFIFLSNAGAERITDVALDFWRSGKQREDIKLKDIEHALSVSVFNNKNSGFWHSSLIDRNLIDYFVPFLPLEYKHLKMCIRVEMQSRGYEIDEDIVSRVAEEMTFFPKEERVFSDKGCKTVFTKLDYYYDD
Sequence of NADPH oxidase 4 (Homo sapiens) (Q9NPH5 whole entry, looked up): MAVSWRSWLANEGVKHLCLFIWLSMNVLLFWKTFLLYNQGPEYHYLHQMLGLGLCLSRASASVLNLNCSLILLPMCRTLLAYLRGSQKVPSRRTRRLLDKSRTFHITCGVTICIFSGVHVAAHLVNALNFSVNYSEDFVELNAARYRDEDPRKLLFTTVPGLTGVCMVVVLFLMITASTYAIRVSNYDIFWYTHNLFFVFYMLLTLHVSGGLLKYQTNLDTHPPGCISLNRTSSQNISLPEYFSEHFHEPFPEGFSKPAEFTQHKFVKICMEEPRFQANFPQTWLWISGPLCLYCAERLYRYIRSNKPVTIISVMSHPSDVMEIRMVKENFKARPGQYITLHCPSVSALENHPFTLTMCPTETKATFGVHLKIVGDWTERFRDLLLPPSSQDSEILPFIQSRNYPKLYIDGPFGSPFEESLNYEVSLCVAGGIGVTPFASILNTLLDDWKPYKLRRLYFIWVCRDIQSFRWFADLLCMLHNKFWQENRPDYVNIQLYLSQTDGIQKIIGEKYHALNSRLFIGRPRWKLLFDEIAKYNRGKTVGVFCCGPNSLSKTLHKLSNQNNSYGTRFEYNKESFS
Sequence of Streptavidin (Streptomyces avidinii) (P22629 whole entry, looked up): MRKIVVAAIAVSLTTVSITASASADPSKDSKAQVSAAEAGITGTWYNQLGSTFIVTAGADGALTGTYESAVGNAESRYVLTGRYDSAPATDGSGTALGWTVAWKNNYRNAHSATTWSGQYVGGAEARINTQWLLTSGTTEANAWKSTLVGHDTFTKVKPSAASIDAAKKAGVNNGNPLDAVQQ

| Compound | composite z-score [1] | z-score [2] | z-score [3] | z-score [4] | z-score [5] | composite z-score [6] | composite z-score [7] | composite z-score [8] | composite z-score [9] | composite z-score [10] | z-score [11] | composite z-score [12] | z-score [13] | z-score [14] | z-score [15] | z-score [16] | z-score [17] | z-score [18] | z-score [19] | z-score [20] |
| --- | --- | --- | --- | --- | --- | --- | --- | --- | --- | --- | --- | --- | --- | --- | --- | --- | --- | --- | --- | --- |
| COCCCNC(=O)[C@@]1(Cc2ccccc2CN=[N+]=[N-])N=C(c2ccc(OCCCO)cc2)O[C@H]1c1ccccc1N=[N+]=[N-] | 1.08 | -4.47 (inactive) | -0.867 (inactive) | -0.207 (inactive) | -0.834 (inactive) | 1.37 | 0.786 | 0.0556 | 0.516 | 0.341 | 2.51 (inactive) | 0.0643 | 36.4 (active) | 30.8 (active) | 2.72 (inactive) | 3.1 (inactive) | -0.0478 | 0.0139 (inactive) | 1.3 (inactive) | -1.31 |
| CC(C)CNC(=O)[C@@]1(c2ccc([N+](=O)[O-])cc2)CC(=O)N(C(C)C)[C@@H]1c1ccc(CO)cc1 | -0.618 | -4.3 (inactive) | -1.28 (inactive) | -1.06 (inactive) | 0.107 (inactive) | -1.19 | -0.233 | -0.486 | -1.29 | 0.225 | 1.27 (inactive) | -0.0547 | 0.224 (inactive) | -0.227 (inactive) | -1.64 (inactive) | -0.533 (inactive) | 0.557 | -0.145 (inactive) | -0.423 (inactive) | -1.44 |
| COCCCNC(=O)[C@@]1(Cc2ccccc2I)c2ccccc2C(=O)N(Cc2ccccc2Cl)[C@H]1c1ccc(CO)cc1 | -0.193 | -4.15 (inactive) | -1.72 (inactive) | -0.529 (inactive) | -0.656 (inactive) | 1.46 | -0.0538 | -0.0444 | -0.078 | 0.191 | 0.437 (inactive) | -0.0346 | 5.51 (inactive) | 0.303 (inactive) | 0.65 (inactive) | 0.13 (inactive) | 0.984 | 0.374 (inactive) | -0.881 (inactive) | -2.14 |
| CN(C)CCCNC(=O)[C@@]1(Cc2ccccc2I)c2ccccc2C(=O)N(Cc2ccccc2Cl)[C@H]1c1ccc(CO)cc1 | 0.228 | -5.9 (inactive) | 0.599 (inactive) | 0.0548 (inactive) | 2.02 (inactive) | 0.592 | 0.397 | -0.155 | -0.609 | -0.0692 | -2.91 (inactive) | 0.208 | 10.7 (active) | 0.867 (inactive) | -0.613 (inactive) | 0.524 (inactive) | -1.27 | -10.2 (active) | -4.71 (inactive) | -5.47 |
| O=C(C=C(CC(O)c1cccc(Cl)c1)OCCF)OCCF (stereo not given) | -0.234 | -3.1 (inactive) | 0.117 (inactive) | 0.481 (inactive) | -0.722 (inactive) | -0.0847 | -0.267 | -0.489 | -0.167 | -0.335 | 0.597 (inactive) | -0.0694 | 1.35 (inactive) | -0.385 (inactive) | -0.0116 (inactive) | -1.67 (inactive) | 0.785 | 0.176 (inactive) | -0.15 (inactive) | 0.305 |
| C=CCC(OC(C)=O)[C@@H]1[C@@H](N(Cc2ccc(-c3cccc(C(F)(F)F)c3)o2)C(=O)c2cccc3ccccc23)c2cc(OCCCO)ccc2N1C(=O)c1ccc(-c2ccccc2)cc1 (stereo not given in full) | 0.0391 | -1.63 (inactive) | 0.595 (inactive) | -0.272 (inactive) | -0.262 (inactive) | 0.0133 | -0.0112 | 0.1 | -0.138 | 1.06 | -0.985 (inactive) | -0.012 | 0.531 (inactive) | 0.431 (inactive) | 2.33 (inactive) | 0.485 (inactive) | -0.326 | -0.959 (inactive) | -1.45 (inactive) | -1.08 |
| COC(=O)C(CC#Cc1ccc2c(c1)[C@]1(C(=O)N2)[C@H](C(=O)N2CCc3cc(OC)c(OC)cc3C2)[C@H]2C(=O)O[C@H](c3ccccc3)[C@H](c3ccccc3)N2[C@@H]1c1ccc(O)cc1)C(=O)OC | 0.746 | -3.3 (inactive) | -1.21 (inactive) | 0.0384 (inactive) | -1.12 (inactive) | 0.112 | 0.263 | 0.644 | 0.694 | 1.87 | 1.58 (inactive) | -0.321 | 6.21 (inactive) | 1.93 (inactive) | 1.93 (inactive) | 0.958 (inactive) | 0.125 | -0.0647 (inactive) | -1.83 (inactive) | 0.121 |
| COc1ccc(C#Cc2ccc3c(c2)[C@]2(C(=O)N3)[C@H](c3ccc(OCCO)cc3)N3[C@H](c4ccccc4)[C@H](c4ccccc4)OC(=O)[C@H]3[C@@H]2C(=O)N2CCN(c3ncccn3)CC2)cc1 | 0.0992 | -3.47 (inactive) | -0.385 (inactive) | 0.0653 (inactive) | -0.239 (inactive) | 0.819 | -0.0521 | 0.433 | 0.374 | 0.666 | 2.34 (inactive) | 0.0436 | 3.2 (inactive) | 0.964 (inactive) | -1.48 (inactive) | -0.856 (inactive) | 0.379 | 1.15 (inactive) | 0.706 (inactive) | 1.34 |
| [N-]=[N+]=NCc1ccccc1C[C@@]1(C(=O)NCCN2CCOCC2)N=C(c2ccc(OCCCO)cc2)O[C@@H]1c1ccccc1CN=[N+]=[N-] | 0.784 | -2.99 (inactive) | 0.497 (inactive) | -0.641 (inactive) | -0.781 (inactive) | 0.697 | 0.196 | -0.0348 | 0.472 | 0.619 | 0.648 (inactive) | 0.565 | 26.4 (active) | 13.7 (active) | 1.2 (inactive) | 2.26 (inactive) | -0.213 | 0.528 (inactive) | 0.116 (inactive) | 2.24 |

— PubChem BioAssay
